# From PubChem
# This is a sample that favours compounds with a hit; in the whole collection about 2.8% have one here.
# PI5P4K alpha inh = qHTS for Inhibitors of phosphatidylinositol 5-phosphate 4-kinase (PI5P4K) | Phosphatidylinositol 5-phosphate 4-kinase type-2 alpha (Homo sapiens), P48426 | 1.2% of 330,000 active | AID 652105, 2013 | PI5P4Kalpha enzyme, ADP-Glo luminescence, 60 min; stronger effect = lower value | max response, %; active = max response of -50% or lower; inconclusive = between -30% and -50%; inactive = -30% or higher; note: value at the top dose of about 77 µM; % is set by controls: 0 for no effect and ±100 for the full control effect
#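 Compounds were pin-transferred onto PI5P4Kalpha and substrate in HEPES pH 7.4 buffer with EGTA, CHAPS and 5% DMSO. ATP (5 microM final) started the reaction, which ran 60 minutes at room temperature before ADP-Glo detection.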
# Pol kappa inh = qHTS for Inhibitors of Polymerase Kappa; AID 588579, 2011; Potency, µM (top dose mostly 107 µM), without a hit: top-dose activity, negative = inhibition, most hits filed as inhibitors; 0.53% of 400,000 active; purified Pol kappa, fluorescent DNA synthesis assay, 10 min; DNA polymerase kappa (Homo sapiens), Q9UBT6; note: potency is the fitted concentration of half-maximal effect; % is set by controls: 0 for no effect and ±100 for the full control effect
#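 Activity was followed as the change in fluorescence between reads at 0 and 10 min after starting the reaction with 50 nM substrate. Beforehand, 10 nM polymerase had been preincubated with compound for 15 min at room temperature.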
# FEN1 inhibitor = qHTS Assay for the Inhibitors of Human Flap endonuclease 1 (FEN1) | Potency, µM (series often up to 114 µM), for inactives: at the highest dose activity change, negative = inhibition, hits mostly inhibitors | 0.35% of 390,000 active | AID 588795, 2011 | Recombinant FEN1 flap cleavage, fluorescence, 15 min | P39748; note: potency is the fitted concentration of half-maximal effect; % is set by controls: 0 for no effect and ±100 for the full control effect; nearly all actives have a fitted effect of over 65% in size
#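 In this screen, 50 nM flap DNA substrate was added to 10 nM FEN1 pretreated with compound for 15 min at room temperature; cleavage was followed with reads at 0 and 15 min, and Hill fitting gave concentration–response parameters.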
# POLH inh = qHTS for Inhibitors of Polymerase Eta; DNA polymerase eta (Homo sapiens), Q9Y253; recombinant Pol eta, fluorescent DNA replication assay; Potency, µM (series often up to 114 µM), inactives show at the top dose activity change, negative = inhibition, usual class: inhibitors; 1.2% of 390,000 active; note: potency is the fitted concentration of half-maximal effect; % is set by controls: 0 for no effect and ±100 for the full control effect
# Target sequence (Q9Y253 whole entry, looked up): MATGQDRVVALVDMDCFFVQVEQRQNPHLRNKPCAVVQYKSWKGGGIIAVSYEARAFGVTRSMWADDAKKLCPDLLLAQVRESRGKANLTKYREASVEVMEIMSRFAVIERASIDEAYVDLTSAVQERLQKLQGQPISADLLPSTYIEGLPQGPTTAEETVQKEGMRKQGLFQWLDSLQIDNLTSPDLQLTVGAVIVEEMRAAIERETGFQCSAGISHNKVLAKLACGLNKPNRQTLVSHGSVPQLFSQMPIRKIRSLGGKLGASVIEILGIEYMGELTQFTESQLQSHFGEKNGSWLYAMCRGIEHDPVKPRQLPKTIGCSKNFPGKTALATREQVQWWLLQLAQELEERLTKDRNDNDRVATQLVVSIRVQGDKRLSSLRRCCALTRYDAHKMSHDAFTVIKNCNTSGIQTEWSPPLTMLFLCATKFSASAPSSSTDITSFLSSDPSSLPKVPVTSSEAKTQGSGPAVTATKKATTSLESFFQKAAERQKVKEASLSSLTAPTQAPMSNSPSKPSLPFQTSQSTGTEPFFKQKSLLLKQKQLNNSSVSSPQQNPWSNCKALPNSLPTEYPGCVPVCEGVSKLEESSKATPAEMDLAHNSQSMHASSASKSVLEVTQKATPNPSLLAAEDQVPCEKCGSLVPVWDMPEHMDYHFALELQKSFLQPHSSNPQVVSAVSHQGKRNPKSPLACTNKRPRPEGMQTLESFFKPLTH
#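 Pol eta (10 nM) was preincubated with compounds for 15 min at room temperature, after which fluorescent replication substrate (50 nM final) was added to start the reaction. Fluorescence was read kinetically at 0 and 10 min.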
# POLB inh = qHTS Assay for Inhibitors of DNA Polymerase Beta | Pol beta primer extension/strand displacement, fluorescence kinetic | 1.3% of 340,000 active | Potency, µM (highest dose often 114 µM), inactives show at the top dose activity change, negative = inhibition, most hits filed as inhibitors | P06746; note: potency is the fitted concentration of half-maximal effect; % is set by controls: 0 for no effect and ±100 for the full control effect
#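 Enzyme-only controls used 10 nM Pol beta; buffer lacking enzyme served as negative control. Compound preincubated 15 min, then 50 nM substrate added; 0 and 10 min reads at room temperature.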
# POLI inh = qHTS for Inhibitors of Polymerase Iota. DNA polymerase iota (Homo sapiens), Q9UNA4. Pol iota fluorescent replication assay, 10 min. Potency, µM (top dose mostly 115 µM), for the others: at the highest dose activity, negative = inhibition, most hits filed as inhibitors. 1% of 390,000 active; note: potency is the fitted concentration of half-maximal effect
#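 Fluorescent replication assay read twice, at 0 min and 10 min after adding 50 nM (final) substrate. Enzyme (10 nM) and compounds were first incubated 15 min at room temperature; enzyme-free buffer wells were negative controls.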
# * = called active by the depositor; ? = inconclusive; . = no result shown; [ ] = another dose, or the depositor's remark. Unless noted, calls come from the whole dose curve; as a rule, active = well fitted curve in the direction sought with a large enough effect; inconclusive = small, poorly fitted or top-dose-only effect, or another doubt; inactive = no such curve, though single readings can be large; an effect the other way counts as inactive or inconclusive.
SMILES,PI5P4K alpha inh,Pol kappa inh,FEN1 inhibitor,POLH inh,POLB inh,POLI inh
COc1ccc(S(=O)(=O)N2CN(Cc3ccco3)c3nc4ccccc4nc32)cc1,.,-9%,-4%,79µM*,-11%,?
CN(CC1COc2ccccc2O1)C(=O)CSc1ncccn1 (centres undefined),-3,-3%,-14%,0%,.,7%
CC(C)(C)c1csc(NC(=O)c2cccs2)n1,-9,-8%,-8%,?,-7%,2%
CN1CCc2nc3sc(C(=O)Nc4cccc(C#N)c4)c(N)c3cc2C1,.,0%,40µM*,.,-17%,?
Cn1c(=O)c2c(ncn2CC(=O)OCC(=O)c2ccc(Br)cc2)n(C)c1=O,-57*,.,.,-10%,.,.
CC1=CC(C)(C)NC(=S)N1c1cccc2cc(S(=O)(=O)O)ccc12,-28,-18%,?,13µM*,50µM*,?
COc1ccc(C2(CNC(=O)c3cccs3)CCOCC2)cc1,0,15%,0%,-1%,-2%,32%
Cc1cccc2c(N=Nc3ccc(S(=O)(=O)Nc4ccc(Cl)cc4)cc3[N+](=O)[O-])c(O)[nH]c12,-74*,-18%,-3%,1%,-2%,7%
O=C(O)c1ccc(-n2ncc3c2/C(=C/c2cccc([N+](=O)[O-])c2)CC3)cc1,-23,-9%,1%,50µM*,1%,?
Cc1oc2ccc(O)c(CN(C)Cc3ccccc3)c2c1C(=O)Nc1cccc(Cl)c1C,.,-8%,-18%,-4%,8%,-5%
COc1ccc(-c2nc(N3CCN(S(=O)(=O)c4ccccc4)CC3)c3ccccc3n2)cc1,.,0%,11%,.,.,-13%
CC(C)(C)c1nnc2sc(SC/C(O)=C(\C#N)c3nc4ccccc4[nH]3)nn2c1=O,?,-17%,4%,20µM*,-21%,-26%
Cc1ccc(NC(=O)CSc2nc3[nH]c(=O)cc(O)c3s2)c(Br)c1,?,-19%,14%,-18%,.,-16%
Cc1ccc(C2CC(=O)Oc3cc4c(cc32)OCO4)cc1 (centres undefined),.,45µM*,.,.,.,.
CC(=O)Nc1ccc(NC2=C/C(=N/S(=O)(=O)c3cccs3)c3ccccc3C2=O)cc1,1,-11%,-13%,?,?,14µM*
Cc1ccc(-c2csc(NC(=O)c3ccc(C)o3)n2)cc1,0,-23%,-19%,-21%,-29%,13%
CS(=O)(=O)c1ccc2nc(NC(=O)c3ccc(Cl)cc3)sc2c1,0,5%,-3%,-21%,36%,?
CC1CCc2sc(-c3n[nH]c(=S)o3)cc2C1 (centres undefined),-68*,-1%,-1%,-7%,-3%,9%
CC(C)CSC1=NSC2=NC(=O)/C(=C\c3ccccc3)C(=N)N12,-14,-2%,5%,-28%,1%,?
O=C1CCCc2cc(S(=O)(=O)NCC3CCC(C(=O)Nc4ccccc4F)CC3)ccc2N1 (centres undefined),.,18%,-1%,-15%,87%,14%
Cc1ccc(-c2[nH]c3cc(C(=O)NCCCn4ccnc4)ccc3c(=O)c2O)cc1,-4,-4%,?,-9%,0%,79µM*
CNC(=O)C(N)CSC(C)C1=C(C)c2cc3[n-]c(cc4nc(cc5[n-]c(cc1n2)c(C)c5CCC(=O)O)C(CCC(=O)O)=C4C)c(C)c3C(C)SCC(N)C(=O)NC.[Fe+2] (centres undefined),.,0%[19.4 µM],.,.,.,.
O=C(NC1CCCCC1)C1CC(=O)N(c2cccc([N+](=O)[O-])c2)C1 (centres undefined),2,1%,10%,-17%,2%,-3%
O=C(Cc1ccc(S(=O)(=O)N2CCCC2)s1)N1CCOCC1,4,-13%,-2%,?,45µM*,?
O=C1c2cc(Br)ccc2N(Cc2ccc(Br)cc2)S(=O)(=O)C1c1cc(Cl)c(Cl)cc1[N+](=O)[O-] (centres undefined),-61*,?,?,22µM*,.,?
Cc1ccccc1OCC(=O)OCC(=O)Nc1ccc2c(c1)OCCO2,0,-4%,0%,-3%,.,13µM*
CCOC(=O)COc1nc(-c2ccco2)cc(-c2ccco2)c1C#N,?,?,-8%,-1%,?,50µM*
